Rab9 promoter act – activators of Rab9 promoter; Huh7 Rab9 promoter-luciferase reporter, luminescence, 24 h; 2.8% of 320,000 active; Potency, µM (series often up to 9.22 µM), inactives show top-dose activation, negative = inhibition, hits mostly activators; also: % of control where 0% means no effect; nearly all actives have a fitted effect of over 60% in size
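Luminescence read-out: Huh7 cells stably expressing Rab9-luciferase, treated 24 h with compound at 37 °C, then lysed with luciferase reagent for 10 min at ambient before reading.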
ELG1 repair inh – blocks ELG1-dependent DNA repair in HEK293T cells; HEK293T ELG1-luciferase reporter, luminescence, 16 h; DNA damage induced by 5-fluorouridine; Potency, µM (highest dose often 46.1 µM), for inactives: at the highest dose activity change, negative = inhibition, hits mostly inhibitors; 2.3% of 330,000 active; AID 504467; also: % is scaled to controls: 0 for no effect and ±100 for the full control effect; nearly all actives have a fitted effect of over 55% in size
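Quantitative HTS, concentration-response format. 2,000 cells/well co-treated with 5-fluorouridine and compound, 16 hr in 5% CO2 at 37 °C; ONE-Glo luminescence read after 30 min.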
SMN2 splice enh – SMN2 splice variant enhancement; Potency, µM (top dose mostly 46.1 µM), for inactives: at the top dose activity change, positive = activation, most hits filed as activators; HEK293 SMN2-luciferase splicing reporter, luminescence, 30-36 h; 2.8% of 210,000 active; also: % of control where 0% means no effect; nearly all actives have a fitted effect of over 55% in size
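qHTS luciferase splicing reporter: luminescence rises when SMN2 exon 7 is included in transfected HEK293 cells. Compound exposure lasted 30-36 h at 37C, with 4.5 mM final sodium butyrate as control, followed by a ONE-Glo read.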
NPC1 promoter act – activators of NPC1 promoter. Huh7 NPC1 promoter luciferase reporter, 24 h. Potency, µM (series often up to 9.22 µM), inactives show top-dose activation, usual class: activators. 2.4% of 320,000 active. AID 485313; also: % of control where 0% means no effect; nearly all actives have a fitted effect of over 60% in size
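NPC1 promoter–luciferase Huh7 cells; 24 h compound; luminescence.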
ELG1 genotox – genotoxicity induction in ELG1-luciferase HEK293T cells. Potency, µM (titrated, usually from 46 µM), inactives show at the top dose activity change, positive = activation, hits mostly activators. 1.3% of 330,000 active. AID 504466. HEK293T ELG1-luciferase reporter, luminescence, 16 h; also: % of control where 0% means no effect; nearly all actives have a fitted effect of over 60% in size
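Cells (2,000/well) expressing the ELG1-luciferase fusion are dosed by pin tool and kept 16 hr at 37 °C, 5% CO2. Signal comes from ONE-Glo luciferase reagent after 30 min at room temperature.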
FLuc modulator – counter-screen for miR-21 project: firefly luciferase inhibitors or activators. purified FLuc, Km substrates, luminescence inhibition. P08659. Potency, µM (doses to about 57.5 µM), without a hit: at the highest dose activity change, negative = inhibition, usual class: inhibitors. 6.9% of 360,000 active;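 also: plate controls were vehicle for no effect and reference inhibitor for full effect; nearly all actives have a fitted effect of over 55% in size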
Target sequence (P08659 whole entry, looked up): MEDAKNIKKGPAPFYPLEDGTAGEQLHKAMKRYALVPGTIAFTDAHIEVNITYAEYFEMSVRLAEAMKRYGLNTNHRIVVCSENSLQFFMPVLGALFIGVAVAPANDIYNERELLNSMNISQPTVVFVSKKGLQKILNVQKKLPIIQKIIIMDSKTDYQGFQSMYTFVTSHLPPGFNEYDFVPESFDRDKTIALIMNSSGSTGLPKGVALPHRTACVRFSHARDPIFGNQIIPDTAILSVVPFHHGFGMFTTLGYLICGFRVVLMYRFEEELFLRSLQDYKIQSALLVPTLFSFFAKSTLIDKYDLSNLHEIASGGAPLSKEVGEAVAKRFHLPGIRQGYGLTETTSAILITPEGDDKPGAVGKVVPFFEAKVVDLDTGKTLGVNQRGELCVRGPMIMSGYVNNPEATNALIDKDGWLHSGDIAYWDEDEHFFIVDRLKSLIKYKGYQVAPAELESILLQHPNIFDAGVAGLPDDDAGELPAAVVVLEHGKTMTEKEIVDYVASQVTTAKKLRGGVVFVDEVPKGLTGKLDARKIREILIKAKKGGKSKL
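Purified P. pyralis luciferase (10nM final) with 10uM D-luciferin and 10uM ATP (Km levels) in 50mM Tris acetate pH 7.5, 10mM Mg acetate, 0.01% Tween-20, 0.05% BSA; qHTS 6-point titration, ~60 µM downward; luminescence read.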
Active calls of the source: *; ? = inconclusive; / = no result given; [ ] = dose if it differs, or a comment. An excerpt weighted towards active compounds, which were near 9.2% of everything screened. Calls follow the shape of the dose curve; as a rule, active = well fitted curve in the direction sought with a large enough effect; inconclusive = small, poorly fitted or top-dose-only effect, or another doubt; inactive = no such curve, though single readings can be large; an effect the other way counts as inactive or inconclusive. Potency is read from the fitted curve at half-maximal effect.

SMILES	Rab9 promoter act	ELG1 repair inh	SMN2 splice enh	NPC1 promoter act	ELG1 genotox	FLuc modulator
CC1(C)Cc2nc3sc4c(NCCO)ncnc4c3cc2CS1	?	-1%	/	21%	1%	19µM*
CCC(CC)C(=O)Nc1nc(-c2ccc3c(c2)CCN3C(=O)C2CC2)c(C)s1	-3%	21µM*	-30%	-2%	-28%	3%
COC(=O)C1CCN(C(=O)CCCOc2ccccc2)CC1	2.2µM*	?	/	?	2.6µM*	4.8µM*
CCOC(=O)c1nn(-c2c(C)n(C)n(-c3ccccc3)c2=O)cc1O	2%	-7%	3%	-1%	-3%	0%
Cc1ccc2cc3c(NC(=O)c4ccco4)nn(CC(C)C)c3nc2c1	5%	-1%	-13%	-9%	7%	3%
CCN(CC)C(=O)[C@H]1C[C@H](CC(=O)NCc2ccc(OC)c(OC)c2)C(=O)N2CCc3c([nH]c4cc(-c5ccco5)ccc34)[C@]12C	/	23µM*	/	/	-14%	/
O=C(Nc1cccc(Cl)c1)c1ccc2c(=O)n3c(nc2c1)CCCCC3	0.89µM*	?	?	1.6µM*	?	3.4µM*
CCOc1cccc(/C=N/N=C/c2cccc(OCC)c2O)c1O	12%	24%	/	14%	3%	-11%
O=C(O)c1ccc(N/N=C2/CCCc3ccccc32)cc1	2.5µM*	?	/	3.2µM*	?	9.5µM*
COc1ccc(CNC(=O)C(C)n2ccc3cc(S(=O)(=O)N4CCCCCC4)ccc32)cc1 (stereo not drawn)	-4%	?	/	-2%	-9%	0%
O=C1NC(c2ccc(Cl)cc2)Nc2ccccc21 (stereo not drawn)	1%	2%	/	-10%	0%	1%
COc1cc(OC)cc(C(=O)Nc2ccc(-c3nc4ccccc4s3)cc2C)c1	/	/	10%	/	/	-6%
CCNc1ccc(-c2nc(-c3ccco3)no2)cc1[N+](=O)[O-]	/	/	/	/	/	15µM*
Cc1ccsc1/C=N/NC(=O)c1ccc2c(c1)OCCO2	0.35µM*	?	/	0.63µM*	1.6µM*	0.95µM*
O=C(/C=C/c1ccc(O)c(O)c1)NC(=O)c1ccccc1O	11%	?	32µM*	?	?	9.5µM*
COc1ccc(OC)c(C2=NNC(=NCc3ccc4c(c3)OCO4)SC2)c1	14%	2%	-32%	-4%	1%	-6%
CNC(=O)COC(=O)c1cccnc1SC	-1%	7%	-7%	1%	0%	1%
COc1cc(/C=N/NC(=S)Nc2cccc(C(=O)O)c2)ccc1O	?	-7%	10%	?	1%	4.3µM*
Cc1ccsc1C(=O)OCC(=O)NCCC1=CCCCC1	22%	?	20%	22%	?	12µM*
CCCCOc1ccc(C2=CSC3=NCCN23)cc1[N+](=O)[O-]	-3%	4%	/	-1%	8%	-1%
O=C(COc1ccccc1Cl)Nc1nc(-c2cccs2)cs1	1%	21%	-3%	-2%	-1%	17µM*
CSc1nc(O)c(C(c2cccc([N+](=O)[O-])c2)c2c(O)nc(SC)[nH]c2=O)c(=O)[nH]1	2%	6%	16%	-2%	-3%	-4%
O=C(/C=C/c1ccc2c(c1)OCO2)c1cccnc1	-1%	11%	/	2%	1%	15µM*
CCOC(=O)Cc1c(C)nc2c(-c3ccc(Cl)cc3)c(C)[nH]n2c1=O	-10%	-4%	-5%	5%	-10%	0%
Cc1ccc(OCC(=O)Nc2ccc3c(c2)OCCO3)cc1C	14%	?	-17%	6%	?	17µM*
SMILES	Rab9 promoter act	ELG1 repair inh	SMN2 splice enh	NPC1 promoter act	ELG1 genotox	FLuc modulator
Cc1ccc(Cn2c(-c3ccccc3)nc3ccccc32)cc1	/	/	-17%	/	/	?
Cc1cc(C(=O)N/N=C/c2cccc([N+](=O)[O-])c2)c2ccccc2n1	-16%	-10%	2%	1%	0%	2%
O=C(NC1CCCCCC1)c1ccc(CN2CCOCC2)cc1	3.5µM*	?	?	3.2µM*	?	17µM*
CCNS(=O)(=O)c1ccc(NC(=O)Nc2cc(C)ccc2OC)cc1	-3%	?	/	-1%	1%	?
CC1CCC(NC(=O)c2ccc(NC(=O)CC3SC(N4CCCC4)=NC3=O)cc2)CC1 (stereo not drawn)	2.2µM*	?	/	2.5µM*	19%	?
CCOC(=O)C1CCN(C(=O)COC(=O)c2ccc(Br)o2)CC1	1%	-2%	-8%	10%	-2%	3%
O=C(O)c1cc(-c2cccs2)nc2cc3c(cc12)OCCO3	-1%	?	?	3%	10%	9.5µM*
O=C1C(Cl)=C(NCCN2CCCCC2)C(=O)c2ccccc21	-35%	21µM*	-115%	-47%	-24%	-4%
CC(C)c1ccc(NC(=O)c2ccc(Br)o2)cc1	0.63µM*	?	2.5µM*	0.89µM*	?	2.1µM*
Cc1ccccc1C(=O)Nc1cccc(-c2ccc(N3CCOCC3)nn2)c1	3.2µM*	?	/	?	?	2.1µM*
CC(NC(=O)CN1C(=O)NC2(CCc3ccccc32)C1=O)c1ccc2c(c1)OCCO2 (stereo not drawn)	-5%	18%	/	-6%	1%	1%
O=C(NC1CCCC1)C(c1ccc(F)cc1)N(Cc1ccccc1Cl)C(=O)CCl (stereo not drawn)	-43%	-24%	-4%[1.84 µM]	-12%	3%	3%
Cc1nc(-c2ccc(NC(=O)c3ccc(Br)o3)cc2)cs1	0.79µM*	?	/	1.8µM*	2.9µM*	1.5µM*
Cc1cc(C)n(S(=O)(=O)c2ccccc2[N+](=O)[O-])n1	2%	-7%	/	15%	-1%	0%
O=C(Nc1ncc(Cc2cccc(Cl)c2)s1)C1CCCO1 (stereo not drawn)	?	?	23%	?	15%	19µM*
NCCOB(c1ccccc1)c1ccccc1	/	/	-25%	/	/	/
O=C(NCc1ccccc1)c1cccc(NC(=O)c2ccco2)c1	-5%	-27%	-30%	6%	3%	-17%
Cn1c(-c2cccs2)nc2ccccc21	2.5µM*	?	13µM*	4µM*	8%	?
CCCN(CCC)C(=O)c1cc(-c2ccc3c(c2)OCO3)nc2ccccc12	-1%	18µM*	-17%	-2%	-15%	?
CCOC(=O)c1[nH]c(C)c(C(=O)NCCC2=CCCCC2)c1C	?	?	6%	27%	?	-5%
COc1ccccc1C(=O)N/N=C/c1cnc2ccccc2n1	?	?	16µM*	?	?	?

Screening results (PubChem)
